Assay results as given in PubChem BioAssay (EPA / NIEHS).
Active and inactive are the calls of the source. Rule for the calls: active = hit-call score of the fitted dose curve at least 0.9, where 1 is the maximum; inactive = score below 0.9.

What was measured:
[1] = read-out: Interferon-gamma inducible Protein 10 (IP10), CXCL10 (gene 3627); assay: BSK_BE3C_IP10: BioMAP Diversity Plus: BE3C Assay for Interferon-gamma inducible Protein 10 (IP10) Biomarker Activity (AID 2283034); conditions: primary human bronchial epithelial cells; actives raise or lower the signal
Outline: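 IP-10 quantified by ELISA serves as the endpoint. Cells: primary human bronchial epithelium, read 24 h after compound addition. Activity is derived by bidirectional fitting with DMSO as negative control.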

[2] = read-out: Monokine induced gamma interferon (MIG), CXCL9 (gene 4283); assay: BSK_BE3C_MIG: BioMAP Diversity Plus: BE3C Assay for Monokine induced gamma interferon (MIG) Biomarker Activity (AID 2283035); conditions: primary human bronchial epithelial cells; actives raise or lower the signal;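 for outcome: MIG protein measured by ELISA in BE3C cultures after 24 h of dosing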
Outline: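 hu bronchial epithelial 1° cells, 24 h cpd; MIG by ELISA; bidirectional fit, DMSO = baseline.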

[3] = read-out: Transforming growth factor beta 1 (TGFb1), TGFB1 (gene 7040); assay: BSK_BE3C_TGFb1: BioMAP Diversity Plus: BE3C Assay for Transforming growth factor beta 1 (TGFb1) Biomarker Activity (AID 2283036;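 for outcome: TGF-b1 protein level measured by ELISA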); conditions: primary human bronchial epithelial cells; actives raise or lower the signal
Outline: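 Bronchial epithelial primary cells are treated with test chemical, then TGF-b1 is quantified by ELISA after 24 hours. Values derive from bidirectional fitting against DMSO, with cytotoxicity checked by SRB staining in parallel cultures.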

[4] = read-out: Plasminogen activator inhibitor-1 (PAI1), SERPINE1 (gene 5054); assay: BSK_BE3C_PAI1: BioMAP Diversity Plus: BE3C Assay for Plasminogen activator inhibitor-1 (PAI1) Biomarker Activity (AID 2283037); conditions: primary human bronchial epithelial cells; actives raise or lower the signal
Outline: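 Values derive from bidirectional fitting against DMSO baseline of PAI-1 levels, measured by ELISA in human bronchial epithelial cells 24 h after compound addition.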

[5] = read-out: urokinase plasminogen activator (uPA), PLAU (gene 5328); assay: BSK_BE3C_uPA: BioMAP Diversity Plus: BE3C Assay for urokinase plasminogen activator (uPA) Biomarker Activity (AID 2283038); conditions: primary human bronchial epithelial cells; actives raise or lower the signal;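 for outcome: uPA protein level quantified by ELISA in cell cultures; uPA read one day after compound addition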
Outline: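 Measured by ELISA: uPA from human primary bronchial epithelial cells 24 h after chemical treatment. Values derive from bidirectional curve fitting with DMSO serving as negative control. Total protein by SRB staining in parallel wells flagged overt cytotoxicity.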

[6] = read-out: Urokinase-type plasminogen activator receptor (uPAR), PLAUR (gene 5329); assay: BSK_BE3C_uPAR: BioMAP Diversity Plus: BE3C Assay for Urokinase-type plasminogen activator receptor (uPAR) Biomarker Activity (AID 2283039); conditions: primary human bronchial epithelial cells; actives raise or lower the signal;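 for outcome: uPAR protein level measured by ELISA on the cells; cells exposed to compound for one day before measurement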
Outline: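 Steps: dose human primary bronchial epithelial cells, incubate 24 h, measure uPAR by ELISA, then fit gain- or loss-of-signal response bidirectionally relative to DMSO.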

[7] = read-out: Interleukin-6 (IL6), IL6 (gene 3569); assay: BSK_CASM3C_IL6: BioMAP Diversity Plus: CASM3C Assay for Interleukin-6 (IL6) Biomarker Activity for (AID 2283040); conditions: primary human coronary artery smooth muscle cells; actives raise or lower the signal
[8] = read-out: Tissue plasminogen activator (tPA), PLAT (gene 5327); assay: BSK_BE3C_tPA: BioMAP Diversity Plus: BE3C Assay for Tissue plasminogen activator (tPA) Biomarker Activity (AID 2283041); conditions: primary human bronchial epithelial cells; actives raise or lower the signal;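 for outcome: tPA level quantified by ELISA one day after compound addition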
Outline: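 Gain- or loss-of-signal in tPA, measured by ELISA, derived by bidirectional fitting against DMSO. Cells: human primary bronchial epithelial; read at 24 h after chemical dosing.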

[9] = read-out: Interleukin-8 (IL8), CXCL8 (gene 3576); assay: BSK_CASM3C_IL8: BioMAP Diversity Plus: CASM3C Assay for Interleukin-8 (IL8) Biomarker Activity (AID 2283042); conditions: primary human coronary artery smooth muscle cells; actives raise or lower the signal;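 note: IL-8 protein level quantified by ELISA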
[10] = read-out: Human Leukocyte Antigen - DR isotype (HLADR), HLA-DRA (gene 3122); assay: BSK_CASM3C_HLADR: BioMAP Diversity Plus: CASM3C Assay for Human Leukocyte Antigen - DR isotype (HLADR) Biomarker Activity (AID 2283043); conditions: primary human coronary artery smooth muscle cells; actives raise or lower the signal;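 note: cell-surface HLA-DR protein level quantified by ELISA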
[11] = read-out: Macrophage colony-stimulating factor (MCSF), CSF1 (gene 1435); assay: BSK_CASM3C_MCSF: BioMAP Diversity Plus: CASM3C Assay for Macrophage colony-stimulating factor (MCSF) Biomarker Activity (AID 2283044); conditions: primary human coronary artery smooth muscle cells; actives raise or lower the signal;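 note: M-CSF protein amount quantified by ELISA after 24 h exposure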
[12] = read-out: Low-density lipoprotein receptor (LDLR), LDLR (gene 3949); assay: BSK_CASM3C_LDLR: BioMAP Diversity Plus: CASM3C Assay for Low-density lipoprotein receptor (LDLR) Biomarker Activity (AID 2283045); conditions: primary human coronary artery smooth muscle cells; actives raise or lower the signal;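 note: LDLR protein level on the cell surface quantified by ELISA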
[13] = read-out: Monocyte Chemoattractant Protein-1 (MCP1), CCL2 (gene 6347); assay: BSK_CASM3C_MCP1: BioMAP Diversity Plus: CASM3C Assay for Monocyte Chemoattractant Protein-1 (MCP1) Biomarker Activity (AID 2283046); conditions: primary human coronary artery smooth muscle cells; actives raise or lower the signal;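 note: MCP-1 level quantified by ELISA 24 h after dosing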
[14] = BSK_CASM3C_Proliferation: Cell Proliferation Assessment in the BioMAP Diversity Plus: CASM3C Assay (AID 2283047); conditions: primary human coronary artery smooth muscle cells;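 note: sulforhodamine B total protein stain as relative cell number at 560 nm; sub-confluent cells exposed 48 h before staining; fitted both ways against DMSO so gain or loss of cell number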
[15] = read-out: Monokine induced gamma interferon (MIG), CXCL9 (gene 4283); assay: BSK_CASM3C_MIG: BioMAP Diversity Plus: CASM3C Assay for Monokine induced gamma interferon (MIG) Biomarker Activity (AID 2283048); conditions: primary human coronary artery smooth muscle cells; actives raise or lower the signal;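 note: MIG protein level measured by ELISA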
[16] = read-out: serum amyloid A (SAA), SAA1 (gene 6288); assay: BSK_CASM3C_SAA: BioMAP Diversity Plus: CASM3C Assay for serum amyloid A (SAA) Biomarker Activity (AID 2283049); conditions: primary human coronary artery smooth muscle cells; actives raise or lower the signal;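 note: SAA protein level quantified by ELISA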
[17] = BSK_CASM3C_SRB: Viability Assessment in the BioMAP Diversity Plus: CASM3C Assay (AID 2283050); conditions: primary human coronary artery smooth muscle cells;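 note: total protein by SRB staining as cytotoxicity measure in parallel cultures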
[18] = read-out: Thrombomodulin, THBD (gene 7056); assay: BSK_CASM3C_Thrombomodulin: BioMAP Diversity Plus: CASM3C Assay for Thrombomodulin Biomarker Activity (AID 2283051); conditions: primary human coronary artery smooth muscle cells; actives raise or lower the signal;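 note: thrombomodulin protein level measured by ELISA 24 h after dosing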
[19] = read-out: Tissue Factor, F3 (gene 2152); assay: BSK_CASM3C_TissueFactor: BioMAP Diversity Plus: CASM3C Assay for Tissue Factor Biomarker Activity (AID 2283052); conditions: primary human coronary artery smooth muscle cells; actives raise or lower the signal;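 note: cell surface tissue factor protein level read by ELISA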
[20] = read-out: Interferon-gamma inducible Protein 10 (IP10), CXCL10 (gene 3627); assay: BSK_hDFCGF_IP10: BioMAP Diversity Plus: hDFCGF Assay for Interferon-gamma inducible Protein 10 (IP10) Biomarker Activity (AID 2283053); conditions: primary human foreskin fibroblasts; actives raise or lower the signal
Outline: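 Cells: human dermal foreskin fibroblasts. Exposure: 24 h post-dosing. Detection: IP-10 ELISA, with values expressed against DMSO controls and fitted in both directions.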

SMILES: c1nc[nH]n1
- outcome [1]: inactive
- outcome [2]: inactive
- outcome [3]: inactive
- outcome [4]: inactive
- outcome [5]: inactive
- outcome [6]: inactive
- outcome [7]: inactive
- outcome [8]: inactive
- outcome [9]: inactive
- outcome [10]: inactive
- outcome [11]: inactive
- outcome [12]: inactive
- outcome [13]: inactive
- outcome [14]: inactive
- outcome [15]: inactive
- outcome [16]: inactive
- outcome [17]: inactive
- outcome [18]: inactive
- outcome [19]: inactive
- outcome [20]: inactive

SMILES: ClC1=C(Cl)C2(Cl)C3C(Cl)C(Cl)CC3C1(Cl)C2(Cl)Cl (stereo not given)
- AC50 [1]: 34.9 µM (active)
- AC50 [2]: 30.6 µM (active)
- AC50 [3]: 9.17 µM (active)
- AC50 [4]: 36.1 µM (active)
- outcome [5]: inactive
- outcome [6]: inactive
- outcome [7]: inactive
- outcome [8]: inactive
- outcome [9]: inactive
- AC50 [10]: 20 µM (active)
- outcome [11]: inactive
- outcome [12]: inactive
- outcome [13]: inactive
- AC50 [14]: 31.1 µM (active)
- outcome [15]: inactive
- AC50 [16]: 20 µM (active)
- AC50 [17]: 33.9 µM (active)
- AC50 [18]: 24.1 µM (active)
- outcome [19]: inactive
- AC50 [20]: 7.58 µM (active)

SMILES: CCOP(=S)(S)OCC
- outcome [1]: inactive
- outcome [2]: inactive
- outcome [3]: inactive
- outcome [4]: inactive
- outcome [5]: inactive
- outcome [6]: inactive
- outcome [7]: inactive
- outcome [8]: inactive
- outcome [9]: inactive
- outcome [10]: inactive
- outcome [11]: inactive
- outcome [12]: inactive
- outcome [13]: inactive
- outcome [14]: inactive
- outcome [15]: inactive
- outcome [16]: inactive
- outcome [17]: inactive
- outcome [18]: inactive
- outcome [19]: inactive
- outcome [20]: inactive

SMILES: CCOc1ccc(C(C)(C)COCc2cccc(Oc3ccccc3)c2)cc1
- outcome [1]: inactive
- outcome [2]: inactive
- outcome [3]: inactive
- outcome [4]: inactive
- outcome [5]: inactive
- outcome [6]: inactive
- outcome [7]: inactive
- AC50 [8]: 0.668 µM (active)
- outcome [9]: inactive
- outcome [10]: inactive
- outcome [11]: inactive
- outcome [12]: inactive
- outcome [13]: inactive
- outcome [14]: inactive
- outcome [15]: inactive
- outcome [16]: inactive
- outcome [17]: inactive
- AC50 [18]: 10.7 µM (active)
- outcome [19]: inactive
- outcome [20]: inactive

SMILES: CC(Cl)CN(C)C (stereo not given)
- outcome [1]: inactive
- outcome [2]: inactive
- outcome [3]: inactive
- outcome [4]: inactive
- outcome [5]: inactive
- outcome [6]: inactive
- outcome [7]: inactive
- outcome [8]: inactive
- outcome [9]: inactive
- outcome [10]: inactive
- outcome [11]: inactive
- outcome [12]: inactive
- outcome [13]: inactive
- outcome [14]: inactive
- outcome [15]: inactive
- outcome [16]: inactive
- outcome [17]: inactive
- outcome [18]: inactive
- outcome [19]: inactive
- outcome [20]: inactive

SMILES: C=CC(=O)OCC(CC)(COC(=O)C=C)COC(=O)C=C
- AC50 [1]: 4.45 µM (active)
- AC50 [2]: 9.44 µM (active)
- AC50 [3]: 6.86 µM (active)
- AC50 [4]: 10.5 µM (active)
- AC50 [5]: 4.96 µM (active)
- AC50 [6]: 7.24 µM (active)
- AC50 [7]: 2.11 µM (active)
- AC50 [8]: 5.46 µM (active)
- AC50 [9]: 6.3 µM (active)
- AC50 [10]: 1.46 µM (active)
- AC50 [11]: 1.98 µM (active)
- outcome [12]: inactive
- AC50 [13]: 2.54 µM (active)
- AC50 [14]: 2.84 µM (active)
- AC50 [15]: 2.82 µM (active)
- AC50 [16]: 0.624 µM (active)
- AC50 [17]: 2.21 µM (active)
- outcome [18]: inactive
- AC50 [19]: 0.847 µM (active)
- AC50 [20]: 1.71 µM (active)
